From PubChem BioAssay AID624037 (The Scripps Research Institute Molecular Screening Center, 2012)
Screen size: about 360,000 compounds; about 700 (0.19%) were called active.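 How the source made its calls: active means activation above the run's mean over test compounds plus 3 SD (cut at about 23% in these data); inactive means the rest.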 What follows is part of a selection rich in actives, with near analogues and random picks from the rest.

molecular target: Muscarinic acetylcholine receptor M5 (Homo sapiens) (UniProt P08912); assay: CHRM5 activators raising intracellular calcium – CHO-K1 cells, Fluo-8 calcium fluorescence, primary screen (AID 624037); details: CHO-K1 hM5 cells, at 3 µM, active compounds read high, 0% DMSO wells, 100% maximal acetylcholine response;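 further: signal is peak over basal fluorescence ratio across the kinetic read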
Sequence (P08912 whole entry, looked up): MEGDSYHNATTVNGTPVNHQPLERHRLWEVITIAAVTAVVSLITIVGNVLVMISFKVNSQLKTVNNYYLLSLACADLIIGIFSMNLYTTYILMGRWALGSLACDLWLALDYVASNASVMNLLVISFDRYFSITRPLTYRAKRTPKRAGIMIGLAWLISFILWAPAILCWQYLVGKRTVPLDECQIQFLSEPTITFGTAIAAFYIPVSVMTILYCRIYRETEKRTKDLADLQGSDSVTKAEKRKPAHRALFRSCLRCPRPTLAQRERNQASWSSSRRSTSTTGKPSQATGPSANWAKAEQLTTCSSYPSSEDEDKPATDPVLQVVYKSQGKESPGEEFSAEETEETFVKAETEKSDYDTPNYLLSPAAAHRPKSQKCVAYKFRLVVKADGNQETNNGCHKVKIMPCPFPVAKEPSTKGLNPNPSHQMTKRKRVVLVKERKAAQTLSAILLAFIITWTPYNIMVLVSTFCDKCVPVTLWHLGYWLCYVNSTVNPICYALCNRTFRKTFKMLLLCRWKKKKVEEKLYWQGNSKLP

Structure (SMILES)	activation
Cc1ccsc1C(=O)NNC(=O)COc1ccc(Br)cc1	2.78% (inactive)
CC(=O)OC(C)C[N+](C)(C)C (stereo unspecified)	99.8% (active)
COc1ccc(-c2onc(C)c2-c2ccc3c(c2)OCCO3)c(O)c1	12.5% (inactive)
CN(C(=O)CN(CCO)CC(=O)N(C)C(C)(C)Cc1ccccc1)C(C)(C)Cc1ccccc1	39.7% (active)
Cc1ccc(C(=O)N(CC(=O)NC2CCCC2)c2ccc(F)cc2)s1	-2.46% (inactive)
CCOC(=O)Cn1c(=O)oc2cc(S(=O)(=O)NCC3CCCO3)ccc21 (stereo unspecified)	1.72% (inactive)
O=C(NCc1cccc(Cl)c1)C1=CC=CN2CCS(=O)(=O)N=C12	-4.02% (inactive)
COc1ccccc1C(=O)Oc1ccc(N2C(=O)CCC2=O)cc1	-1.29% (inactive)
Cc1ccccc1N(C(=O)Cc1cccs1)C(C(=O)NC1CCCCC1)c1cn(C)nc1C (stereo unspecified)	-1.99% (inactive)
Cc1c(NC(=O)COC(=O)/C=C/c2cccc(F)c2)c(=O)n(-c2ccccc2)n1C	0.67% (inactive)
COc1ccccc1/C=C/CN1CCC(CO)(Cc2ccccc2)CC1	0.17% (inactive)
CCCCC(=O)NNC(=S)NC(=O)C(c1ccccc1)c1ccccc1	76.2% (active)
C/C=C/c1ccc(OCC(=O)OCC(=O)Nc2c(C)nn(-c3ccccc3)c2C)c(OC)c1	0.8% (inactive)
O=C(COC(=O)Cc1ccc(Br)cc1)Nc1ccc(N2CCOCC2)cc1	4.95% (inactive)
O=C1C(=O)N(CC2COc3ccccc3O2)c2ccccc21 (stereo unspecified)	26.9% (active)
COC(=O)CSc1snnc1-c1ccc(Cl)c(Cl)c1	-7.41% (inactive)
O=C(Nc1cccc(Cl)c1)c1cc(S(=O)(=O)N2CCCCC2)c[nH]1	4.63% (inactive)
CN1C(=O)c2cccc3c(N)ccc(c23)C1=O	45.7% (active)
COc1ccc(C)cc1NC(=O)CSc1nnc(CC(=O)Nc2ccccc2F)n1C	-1.92% (inactive)
Cc1nc(C)c2c(c1C(F)(F)F)-c1ccccc1C2(F)F	-0.42% (inactive)
Cc1cc2c(cc1S(=O)(=O)CCC(=O)NCc1ccccc1)OCC(=O)N2	0.35% (inactive)
CCC1(C(=O)c2ccccc2)C(c2cccc([N+](=O)[O-])c2)C1(C(=O)OC)C(=O)OC (stereo unspecified)	-4.52% (inactive)
O=C(NCC12CC3CC(C1)CC(CNC(=O)N1CCCC1)(C3)C2)N1CCCC1	2.96% (inactive)

Structure (SMILES)	activation
CCC(C)C1(C2CCCC2)NC(=O)NC1=O (stereo unspecified)	-2.24% (inactive)
COC(=O)c1c(NC(=O)c2ccccc2F)sc2c1C(C(=O)OC)CC2 (stereo unspecified)	0.55% (inactive)
Cc1cccc(N=C2NC(=O)CS2)c1C	2.4% (inactive)
Cc1nnc(SCC(=O)Nc2ncc3c(n2)CC(C)(C)CC3=O)s1	-1.69% (inactive)
CCCC(C)C(=O)Nc1ccc(NC(C)=O)cc1 (stereo unspecified)	0.87% (inactive)
COc1ccc(C(=O)NC(Cc2ccc(OC(=O)c3ccc(OC)cc3)cc2)C(=O)O)cc1 (stereo unspecified)	0.61% (inactive)
COc1ccc(CN(C)C(=S)Nc2ccc(Cl)cc2Cl)cc1	-4.4% (inactive)
CCOC(=O)[C@]12CCCC=C1N(CCC1=CCCCC1)C(=O)[C@H](CC(=O)N1CCCCC1)C2	2.91% (inactive)
CCOC(=O)c1cnc(SC)nc1Sc1ccc(Cl)cc1Cl	-3.12% (inactive)
COc1ccccc1C(=O)NC(CCSC)C(=O)NNC(=O)c1csc(N2CCOCC2)n1 (stereo unspecified)	-2.2% (inactive)
CN(c1ccccn1)c1ncnc2[nH]ncc12	-0.14% (inactive)
CC(=O)Nc1ccc(S(=O)(=O)N(C)c2ccc(OCC(=O)OCC(=O)N3CCCCC3)cc2)cc1	0.4% (inactive)
CN(C)c1ccc(C(CNC(=O)c2ccc(F)cc2)c2c[nH]c3ccccc23)cc1 (stereo unspecified)	-4.52% (inactive)
CCC(=O)c1ccc(OCC(=O)N(CC)CC2COc3ccccc3O2)cc1 (stereo unspecified)	-1.18% (inactive)
CC(=O)Nc1cccc(-c2cc3nc(NCc4cccnc4)n(C)c(=O)c3s2)c1	0.81% (inactive)
Cn1nc(N)c2ncc(C(Cl)(Cl)Cl)nc21	-0.27% (inactive)
CCOC(=O)N1CCN(C(=O)C[C@@H]2C[C@@]3(C(=O)OC)CCCCC=C3N(CCC3=CCCCC3)C2=O)CC1	24% (active)
Cc1ccc(O)c(NC(=S)NC(=O)COc2ccc(Br)cc2)c1	31.2% (active)
CCC(=C/c1sc2ccc3ccccc3c2[n+]1C)/C=C1\Sc2ccc3ccccc3c2N1C	1.63% (inactive)
O=C(O)CC/C(=N\NC(=O)c1ccc(F)cc1)c1ccc(Br)cc1	-1.22% (inactive)
COc1ccc(S(=O)(=O)N2CCC(C(=O)NCCC(=O)Nc3ccccc3OC)CC2)cc1	-1.33% (inactive)
CC(=O)OCCC(C)C	1.99% (inactive)
Cc1ccc(S(=O)(=O)N2C[C@H]3n4c(=O)ccc(=O)n4C[C@H](OC(=O)NC4CCCC4)[C@@]3(O)C2)cc1	0.5% (inactive)

Structure (SMILES)	activation
COC(=O)[C@]12CCCCC=C1N(CCC1=CCCCC1)C(=O)[C@H](CC(=O)N1CCSCC1)C2	0.77% (inactive)
Cc1ccc(NC(=O)C(C)c2cccc(C(=O)c3ccccc3)c2)cc1 (stereo unspecified)	5.38% (inactive)
O=C(Cc1c(Cl)cccc1Cl)NC1CC1	-4.03% (inactive)
COCC1CCCN(C(=O)c2ccc3oc(C(C)C)nc3c2)C1 (stereo unspecified)	-5.48% (inactive)
Nc1ccc2nc3c(=O)[nH]c(=S)[nH]c3nc2c1	13.3% (inactive)
O=C(COc1ccc(F)cc1)N(CC1=CCS(=O)(=O)C1)c1ccccc1	-3.65% (inactive)
CCCCCCSc1nsc(N)n1	-2.92% (inactive)
CC1CN(c2cc(=O)n(Cc3ccc(F)cc3)c(=O)[nH]2)CC(C)O1 (stereo unspecified)	1.48% (inactive)
CCCCCCCCNS(=O)(=O)CCNC1CCCCC1	2.22% (inactive)
CCC1CCCCN1S(=O)(=O)Cc1ccccc1Cl (stereo unspecified)	-4.8% (inactive)
CC1=CC2=NC(=O)/C(=C/c3coc4ccccc4c3=O)C(=N)N2O1	38.9% (active)
COc1ccc(C(C[N+](=O)[O-])n2nc(C)cc2C)cc1 (stereo unspecified)	1.97% (inactive)
CCOc1ccc(NC(=O)N(CC(C)C)CC(C)C)cc1	-3.79% (inactive)
Cc1ccsc1C1C(C#N)=C(N)OC2=C1C(=O)CC(C)(C)C2 (stereo unspecified)	-3.66% (inactive)
c1ccc2c(c1)OCC(CNc1ncnc3nc[nH]c13)O2 (stereo unspecified)	108% (active)
COc1cc(NC(=S)NCCSc2ccc(C)cc2)cc(OC)c1	0.65% (inactive)
CCOCCCNC(=O)c1ccc(CS(=O)(=O)c2cccc(C(F)(F)F)c2)o1	-2.51% (inactive)
O=C(Oc1ccc(C(=S)N2CCOCC2)cc1)c1ccc(F)cc1	3.46% (inactive)
Cc1cc(=O)oc2c3c(cc(OCC(=O)NCCC(=O)N[C@@H](C)C(=O)O)c12)OC(C)(C)CC3	-2.41% (inactive)
NS(=O)(=O)c1cccc(NC(=O)CC23CC4CC(CC(Br)(C4)C2)C3)c1	-1.18% (inactive)
CCCCC(=O)N1CC2(C)CN(C(=O)CCCC)CC(C)(C1)C2=O	1.44% (inactive)
CC(=O)NC1=NN(C(C)=O)C(C)(c2ccc(C)cc2)S1 (stereo unspecified)	1.09% (inactive)
COc1cc(Cl)c(S(=O)(=O)n2cnc(C)c2)cc1Cl	0.51% (inactive)

Structure (SMILES)	activation
COc1ccc(NC(=O)CCS(=O)(=O)c2cc3c(cc2Cl)NC(=O)CO3)cc1OC	-3.81% (inactive)
O=C(C1CCN(S(=O)(=O)c2cccs2)CC1)N1CCCCCC1	-3.68% (inactive)
O=C(O)c1ccc2c(=O)n3c(nc2c1)/C(=C/c1ccc(OC(F)F)cc1OC(F)F)CC3	-3.87% (inactive)
COc1ccc(CCNC(=S)N2CCN(S(=O)(=O)c3ccc(F)cc3)CC2)cc1	-3.34% (inactive)
C=CCNc1nnc(SCC(=O)N2CCCCC2)c2ccccc12	-0.35% (inactive)
CN(C)c1ccc(/C=C2\NC(=S)N(Cc3ccccc3)C2=O)cc1	41.4% (active)
CCC(C(=O)Nc1ccc(C(C)C)cc1)c1ccccc1 (stereo unspecified)	35.8% (active)
Oc1ccc(CNc2ccccc2O)cc1	3.67% (inactive)
Cc1ccc2c(c1)C(O)(CC(=O)c1cccc(-n3cccc3)c1)C(=O)N2 (stereo unspecified)	3.01% (inactive)
CCCCOC(=O)Nc1nccs1	1.28% (inactive)
CC(C)[C@H](NC(=O)Nc1ccc(S(N)(=O)=O)cc1)C(=O)O	-2.17% (inactive)
COc1ccc(COC(=O)c2ccc(Cl)c(S(=O)(=O)N3CCOCC3)c2)cc1F	-0.05% (inactive)
Cc1ccc(C)c(NS(=O)(=O)c2ccc(OCC(=O)NCc3cccnc3)cc2)c1	-1.65% (inactive)
C/C(=C/C(=O)N1CCN(C)CC1)C(=O)O	-1.65% (inactive)
CCCS(=O)(=O)N1CCN(C(=O)c2cccs2)CC1	2.49% (inactive)
CCC(C)(C)NC(=O)CN(C(=O)CCC(=O)Nc1nccs1)c1ccc2c(c1)OCO2	-2.1% (inactive)
COc1cccc(CNc2nc(NCc3cccs3)nc3ccsc23)c1	27.2% (active)
O=[N+]([O-])/C=C1\CCCCCN1	-0.84% (inactive)
C=CC[n+]1c(-c2ccc(C)cc2)csc1NNC(=O)Nc1ccccc1	0.82% (inactive)
C=CCC(NC(=O)Cc1ccccc1)C(=O)NCCC (stereo unspecified)	1.37% (inactive)
COc1ccc(-c2n[nH]c(C)c2-c2ccc(OC)c(OC)c2)c(O)c1	29.1% (active)
CCn1c(CNc2ccc(OC)cc2)nnc1SCC(=O)c1ccc(OC)cc1	-9.07% (inactive)
